# Compound activity as filed in PubChem.
# Rows were chosen to be rich in hits. Some 4.5% of all compounds tested hit in one or more screens of this group.
# BJeLR lethal: kills HRASV12-expressing BJeLR cells; BJeLR (HRASV12) viability, CellTiter-Glo ATP luminescence, 48 h; inhibition, % (concentration not given with the values); 300,000 compounds, 0.17% hits; in the data active means inhibition above about 50%; inconclusive means no clear call, values can overlap the other calls
# GDH-TPI counter-1: GDH-TPI coupled enzyme inhibition counter-screen; GDH-TPI coupled enzyme counterscreen, NADH absorbance; inhibition, % at 4.8 µM; 360,000 compounds, 1.2% hits; in the data active means inhibition above about 30%;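 further: 0% = DMSO wells and 100% = wells lacking the enzyme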
# PfHsp40 yeast: compounds rescuing yeast from Plasmodium falciparum HSP40 toxicity. S. cerevisiae expressing PfHsp40, growth rescue, ATP luminescence. growth rescue, % at 12.5 µM. 340,000 compounds, 0.68% hits. AID 504582; in the data active means growth rescue above about 28%, passing the limit was not always enough; inconclusive means no clear call, values can overlap the other calls;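 further: yeast W303a lacking pdr1 and pdr3 grown in galactose medium; growth measured after three days at 30 °C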
# FBA Mtb inh: inhibitors of M. tuberculosis fructose-bisphosphate aldolase; purified M. tuberculosis FBA, fluorescence read-out; 360,000 compounds, 2.3% hits; P9WQA3; AID 588726; inhibition, % at 1 µM;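 further: 0% = vehicle and 100% = reference inhibitor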
# Target sequence (P9WQA3 whole entry, looked up): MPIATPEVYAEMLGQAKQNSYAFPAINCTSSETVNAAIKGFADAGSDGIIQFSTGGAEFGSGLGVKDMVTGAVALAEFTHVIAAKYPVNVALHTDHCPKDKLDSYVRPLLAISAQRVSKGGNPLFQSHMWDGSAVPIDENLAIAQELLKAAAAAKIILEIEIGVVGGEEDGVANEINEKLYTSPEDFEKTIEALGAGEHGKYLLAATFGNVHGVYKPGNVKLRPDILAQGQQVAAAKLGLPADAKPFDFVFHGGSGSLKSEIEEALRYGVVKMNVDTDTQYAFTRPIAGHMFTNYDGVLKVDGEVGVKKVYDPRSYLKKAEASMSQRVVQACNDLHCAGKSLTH
# PrP UTR inh: inhibition of PrP 5' UTR reporter expression; 340,000 compounds, 0.35% hits; inhibition, % (test concentration not listed); cell-based PrP 5' UTR mRNA reporter, plate reader; in the data active means inhibition above about 52%; further: 0 = median of the neutral control wells
# PrPC surface inh: reduces human prion protein on the cell surface. P04156. cell surface PrPC, TR-FRET read-out. inhibition, % at 13.8 µM. 370,000 compounds, 0.43% hits; in the data active means inhibition above about 24%; further: 0% = median of the test wells and 100% = reference compound wells
# Mtb FBA inh conf: Mtb FBA inhibition, confirmed; shares compounds with FBA Mtb inh; purified M. tuberculosis FBA, fluorescence read-out; inhibition, % at 1 µM; 5,600 compounds, 78% hits;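 further: 0% = vehicle wells and 100% = reference inhibitor wells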
# GDH-TPI counter-2: inhibits GDH-TPI coupling enzymes, flagging Mtb FBA hits. inhibition, % at 1 µM. shares compounds with FBA Mtb inh. 5,600 compounds, 81% hits. AID 652141. GDH-TPI coupled enzyme counterscreen, fluorescence; in the data active means inhibition above about 10%
# The depositor's hits bear a star; ? = inconclusive; nt = no result given; + = active, no number. Unless noted, no stated cut-off is given here; in the data, active means inhibition above about 27%; inactive means the rest.
SMILES,BJeLR lethal,GDH-TPI counter-1,PfHsp40 yeast,FBA Mtb inh,PrP UTR inh,PrPC surface inh,Mtb FBA inh conf,GDH-TPI counter-2
CCCCNC(=O)CCC(=O)Nc1ccc2nc(N3CCOCC3)cc(C)c2c1,0,3,1,62*,-42,2,4,-7
C/C(=N\OCC(=O)Nn1c(=O)[nH]c2ccccc2c1=O)c1ccccc1,-9,1,-2,-5,-11,-5,nt,nt
CCCCNC(=O)O[C@H]1CC[C@@]23CCCN2C(=O)CCC[C@H]3[C@H]1C,nt,nt,nt,nt,nt,-10,nt,nt
COc1cccc(-c2nc(-c3ccc4c(c3)-c3ccccc3S4(=O)=O)c(-c3ccccc3)[nH]2)c1OC,-10,19,-1,31*,15,11,-3,-3
CCOC(=O)[C@]12CCC=C1N(CCC1=CCCCC1)C(=O)[C@H](CC(=O)NCc1ccc(OC)c(OC)c1)C2,nt,nt,nt,nt,nt,-6,nt,nt
COC(=O)c1ccc(/C=C2\CCn3c2nc2cc(C(=O)O)ccc2c3=O)cc1,3,14,-2,12,-11,nt,nt,nt
CC(=O)Nc1cccc(C(=O)Nc2cccnc2)c1,17,12,0,-1,-23,4,nt,nt
C=CCN1C(=O)[C@@H](CC(=O)NCCCCc2ccccc2)[C@]2(C(=O)OC)CCCCC=C12,nt,nt,nt,nt,nt,-4,nt,nt
COC(=O)C1CCN(C(=O)COC(=O)c2cc(-c3ccccc3)nc3ccc(OC)cc23)CC1,nt,22,4,83*,-14,nt,58*,51*
COC(=O)c1ccc(NC(=S)NC2CC3CCC2C3)cc1 (stereo not given),-2,-5,2,37*,-48,13,86*,64*
COc1cccc(C2C3=C(CC(C)(C)CC3=O)Nc3n[nH]c(C)c32)c1 (stereo not given),5,13,2,43*,-7,-4,161*,131*
CC(=O)Nc1ccc2c(c1)[nH]c(=O)c1ccccc12,nt,20,2,50*,-16,-8,64*,45*
CC(C)NC(=O)COC(=O)c1ccc(Cl)c(S(=O)(=O)N2CCCC2)c1,1,7,0,40*,-15,-1,124*,95*
NC(=O)C1CCN(c2ccnc(Cl)n2)CC1,nt,nt,nt,nt,nt,9,nt,nt
O=Cc1ccc(OC(=O)CCCCC(=O)Oc2ccc(C=O)cc2)cc1,2,5,3,-2,-8,-8,nt,nt
Cc1ccc(C2=NOC3(CC(=O)N(c4ccc(C)cc4)C3=O)C2)cc1 (stereo not given),-8,28,0,29*,-10,2,43*,38*
CSc1ccc(/C=C/C(=O)OCC(=O)NC(C)C)cc1,1,20,-1,58*,-17,4,98*,93*
O=C(NNC(=O)c1nn(-c2ccc(F)cc2)ccc1=O)c1ccccc1Cl,0,15,-1,0,-9,-10,nt,nt
c1csc(-c2cn3ccc4ccccc4c3n2)c1,0,5,4,47*,-68,6,-4,-2
O=C(Nc1ccc2c(c1)nc1n2CCN(Cc2ccccc2)C1)NC1CCCCC1,0,8,-1,80*,nt,-1,16,11*
CC(=O)Nc1cc2nn(-c3ccccc3)nc2cc1C,-1,19,-1,90*,-19,-21,200*,159*
N#Cc1ccc(-c2cccs2)nc1SCc1cccnc1,51*,-2,nt,34*,nt,15,12,-5
Cc1cc(C)n2c(nc3ccccc32)c1C(=O)NCc1ccccc1,8,7,0,48*,-14,-1,23,15*
COC(=O)c1sc2nc(C)cc(C)c2c1N,5,1,4,38*,-1,-11,3,1
OCCNc1nc(-c2ccccc2)c2ccccc2n1,-2,17,-1,52*,-2,-6,171*,148*
SMILES,BJeLR lethal,GDH-TPI counter-1,PfHsp40 yeast,FBA Mtb inh,PrP UTR inh,PrPC surface inh,Mtb FBA inh conf,GDH-TPI counter-2
Clc1ccc(N=C2SCCS2)cc1,-3,-4,?,2,-3,-1,nt,nt
COc1ccc(OC)c(/C=C/C(=O)Oc2ccc(C(C)=O)cc2)c1,-7,11,4,33*,-22,1,132*,107*
O=[N+]([O-])c1ccc2ncnc(N3CCN(Cc4ccc5c(c4)OCO5)CC3)c2c1,-12,7,1,-1,-2,-27,nt,nt
CCCSc1ccc([C@H]2N[C@@](C)(C(=O)OC)[C@H]3C(=O)N(C)C(=O)[C@@H]23)cc1,11,-1,-2,-1,2,-2,nt,nt
N=C(N)n1c(N)nc2ccccc2c1=O,-3,2,0,59*,-18,-1,25,11*
CC1=C(C#N)C(c2cccnc2)C2=C(CCCC2=O)N1 (stereo not given),nt,4,-1,34*,-4,-1,128*,99*
CC(=O)N(CC(=O)Nc1nn(-c2ccccc2)nc1C(N)=O)Cc1ccccc1,-11,2,0,43*,-29,0,1,-3
CCCCn1c(NS(=O)(=O)c2ccc(C)cc2)c(S(=O)(=O)c2ccccc2)c2nc3ccccc3nc21,3,8,-2,5,18,1,nt,nt
CCOc1ncnc2c1[nH]c1ccccc12,-3,14,0,37*,-26,1,35*,28*
COc1ccc2cc(C#N)c(N3CCOCC3)nc2c1,-3,5,1,37*,-10,10,66*,63*
COc1ccc(C2CC(c3ccccc3OC(C)=O)=NN2C(C)=O)cc1 (stereo not given),-5,15,0,50*,-36,12,109*,75*
C=CCN(Cc1nc(-c2ccccc2)no1)C(=O)c1ccco1,0,0,-1,-1,-25,3,nt,nt
C=CCNCc1ccc(OC)cc1OC,nt,nt,nt,nt,nt,-6,nt,nt
Cc1ccc(C=Nc2ccccc2C(N)=O)o1,3,7,0,8,-7,-5,nt,nt
CCCC[C@H]1C2CC(OC(=O)Nc3ccc(Br)cc3)C(C2)[C@H]2CCCCN21 (stereo not given in full),nt,nt,nt,nt,nt,8,nt,nt
COc1cc(OC)c(C(=O)OCC(=O)NC2CCCCCCC2)cc1OC,nt,4,1,-2,11,-1,nt,nt
COc1ccc(C(NC(=O)C2CCN(CCCOc3ccccc3)CC2)c2cccs2)cc1 (stereo not given),nt,9,nt,5,nt,-29,nt,nt
CCS(CC)=NS(=O)(=O)c1ccc(NC(C)=O)cc1,-3,-1,0,64*,-31,4,98*,87*
